Test results from PubChem BioAssay (NCATS).
Inconclusive results are not listed. The source made the active and inactive calls. The call rests on the fitted dose curve; in most records, active means well fitted inhibition curve with a large enough effect; inconclusive means small, poorly fitted or top-dose-only effect; inactive means flat fitted curve, though single readings scatter.

assay: qHTS for Inhibitors of Plasmodium falciparum (7G8) proliferation (AID 504316);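 further: 0% = DMSO vehicle and -100% = 0.29 µM artemisinin full kill; nearly all actives have a fitted effect of over 65% in size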; details: P. falciparum 7G8 in erythrocytes, SYBR Green DNA, 72 h; series mostly up to 6.7 µM; activity change, negative = inhibition: at the top concentration
In short: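 Parasite growth measured as SYBR Green DNA fluorescence (ex 485, em 535 nm) after overnight lysis following 72 h culture at 37 °C, 0.3% parasitemia, 2.5% hematocrit. Values normalized against DMSO and 0.29 uM artemisinin controls, with plate-stack correction.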

SMILES | activity change, negative = inhibition | Potency
CCN1C(=O)N[C@@H](CCc2ccccc2)C(C(C)=O)=C1C | -1.52% (inactive) | –
COC(=O)CCCC1=CC2=C(c3ccccc3)C(=O)C(C)(OC(=O)C3CCCC3)C(=O)C2=CN1C(CO)CO (stereo unspecified) | – | inactive
CCCCC1=CC2=CC(=O)C(C)(OC(=O)CC)C(=O)C2=CN1C(CO)CO (stereo unspecified) | -1.68% (inactive) | –
CCN1C(=O)N[C@@H](c2ccco2)C(C(C)=O)=C1C | 3.74% (inactive) | –
CCN(CC)CCCN1C=C2C(=O)C(C)(OC(=O)C3CCCC3)C(=O)C(c3ccccc3)=C2C=C1CCCC(=O)OC (stereo unspecified) | -1.17% (inactive) | –
CC(=O)C1=C(C)N(Cc2ccccc2)C(=O)N[C@H]1c1cccc(F)c1 | -10.2% (inactive) | –
COCCN1C(=O)N[C@@H](c2cccc(F)c2)C(C(C)=O)=C1C | 2.85% (inactive) | –
C[C@H]1Cc2c(-c3ccccc3)nc3c(c2CO1)CN(C(=O)C1CCCCC1)CC3 | -13.2% (inactive) | –
COC(=O)C1=C(C)N(Cc2ccccc2)C(=S)NC1c1cccc(F)c1 (stereo unspecified) | -6.1% (inactive) | –
COC/C=C/C1=CC2=CC(=O)C(C)(OC(=O)c3cnc4ccccc4n3)C(=O)C2=CN1c1ccc(CO)cc1 (stereo unspecified) | 1.21% (inactive) | –
CCN1C(=O)N[C@H](c2ccccc2)C(C(C)=O)=C1C | 2.02% (inactive) | –
CCN(CC)CCCN1C=C2C(=O)C(C)(OC(=O)CCC(=O)OC)C(=O)C=C2C=C1C1CC1 (stereo unspecified) | -2.33% (inactive) | –
CCOC(=O)CN1C(=O)N[C@@H](c2ccco2)C(C(C)=O)=C1C | 2.31% (inactive) | –
CCCCC1=CC2=CC(=O)C(C)(OC(=O)CC)C(=O)C2=CN1Cc1ccc(OC)cc1 (stereo unspecified) | 0.607% (inactive) | –
COC(=O)C1=C(C)N(CC2CC2)C(=O)N[C@H]1c1ccccc1 | 2.83% (inactive) | –
CCCCc1nc2c(c3c1C[C@H](C)OC3)CN(S(=O)(=O)c1ccc(C#N)cc1)CC2 | -1.35% (inactive) | –
